As a reminder, the AC50 is the concentration at which the activity in the assay is half-maximal.

Each structure is given as a SMILES string. In all, about 16,000 compounds went through this assay and about 4,000 (25%) were called active. Inconclusive results (about 26%) are left out. The call rests on the fitted dose curve; in most records, active means well fitted curve in the direction sought with a large enough effect; inconclusive means small, poorly fitted or top-dose-only effect, or effect the other way; inactive means no such curve, though single readings can be large or run the other way. The list is a sample of the results.
On the % scale 0 is the no-effect control and ±100 the full control effect.

Chain of Cytochrome P450 2C9 (Homo sapiens) (P11712 whole entry, looked up): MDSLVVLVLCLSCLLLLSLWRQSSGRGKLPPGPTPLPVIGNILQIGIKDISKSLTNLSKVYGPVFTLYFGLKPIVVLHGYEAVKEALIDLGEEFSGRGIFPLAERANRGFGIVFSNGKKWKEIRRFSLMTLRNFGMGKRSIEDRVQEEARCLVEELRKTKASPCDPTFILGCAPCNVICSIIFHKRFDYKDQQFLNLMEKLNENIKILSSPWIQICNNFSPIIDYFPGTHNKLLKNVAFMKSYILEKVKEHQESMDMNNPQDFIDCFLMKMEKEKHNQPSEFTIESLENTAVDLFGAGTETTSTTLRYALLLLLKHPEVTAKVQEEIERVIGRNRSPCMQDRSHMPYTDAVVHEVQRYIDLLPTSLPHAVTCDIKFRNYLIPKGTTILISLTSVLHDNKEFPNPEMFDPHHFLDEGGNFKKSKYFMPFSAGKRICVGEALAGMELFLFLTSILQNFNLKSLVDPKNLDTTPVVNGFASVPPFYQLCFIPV

This test concerns the target Cytochrome P450 2C9 (Homo sapiens) (UniProt P11712). The test is described as follows: Cytochrome panel assay with activity outcomes. The conditions noted are these: recombinant CYP, pro-luciferin dealkylation, luminescence, p450-cyp2c9; series mostly up to 57.1 µM. The protocol:
The P450 gene superfamily is involved in the metabolism and clearance of xenobiotics. This assay used various human CYP P450 isozymes to measure the dealkylation of various pro-luciferin substrates to luciferin. The luciferin is then measured by luminescence after the addition of a luciferase detection reagent. Pro-luciferin substrate concentration in the assay was equal to its KM for its CYP P450 isozyme. Inhibitors and some substrates limit the production of luciferin, and decrease measured luminescence.
NCGC Assay Protocol Summary:
1, Reagent, 2 uL, Isozyme and Pro-Luciferin
2, Library compounds, 23 nl, 40 uM to 0.24 nM dilution series
3, Controls, 23 nl, Isozyme specific inhibitor
4, Reagent, 2 uL, NADPH regeneration solution
5, Incubation time, 60 min, Isozyme specific temperature
6, Reagent, 4ul, Detection reagent
7, Incubation time, 20 min, Isozyme specific temperature
8, Detection, 1 sec, ViewLux luminescent read
The luciferase-based P450-GloTM Screening Systems were obtained from Promega (Madison, WI) for CYP 1A2 (V9770), CYP 2C9 (V9790), CYP2 C19 (V9880), CYP 2D6 (V9890), and CYP 3A4 Luciferin-PPXE (V9910) and were adapted for 1,536-well microplates and an automated protocol. The control compounds furafylline for 1A2 (F124), sulfaphenazole for CYP 2C9 (S0758), ketoconazole for CYP 2C19 (K1003), quinidine for 2D6 (Q3625), and ketoconazole for 3A4 (K1003) were purchased from Sigma Aldrich (St. Louis, MO). Recombinant P450 enzymes were obtained from baculovirus constructs expressed in insect cells (BD/Gentest).
Medium-binding white solid Kalypsys plates used. Mixtures kept on ice. 1A2: 10 nM 1A2, 100 uM Luc-ME, 100 mM KPO4; 2C9: 10 nM 2C9, 100 uM Luc-H, 25 mM KPO4; 2C19: 5 nM 2C19, 10 uM Luc-H EGE, 50 mM KPO4; 2D6: 5 nM 2D6, 30 uM Luc-ME EGE, 100 mM KPO4; 3A4: 10 nM, 25 uM Luc-PPXE. All amounts are reflected in their final concentration, working concentration is 2x.
NADPH regeneration solution: 1.3 mM NADP+, 3.3 mM glucose-6-phosphate, 3.3 mM MgCl2, 0.4 U/mL glucose-6-phosphate dehydrogenase for all isozymes, 200 mM KPO4 for 3A4. Mixture prepared at RT but kept on ice during automated run.
RT incubation in auxilliary plate hotel for 1A2, 2D6, and 3A4; 37C for 2C9 and 2C19.
Keywords: P450, CYP1A2, CYP2C19, CYP2C9, CYP2D6, CYP3A4, Luciferase, MLSMR, MLSCN, NIH Roadmap, qHTS, NCGC
In the case of `O=C(Oc1ccccc1)N1CCC2(CC1)CN(Cc1ccncc1)C2`, the AC50 is 3.16 µM (active).

For the compound `CCN1C[C@@]2(COC)CC[C@H](O)[C@@]34[C@@H]2C[C@@H]([C@@H]13)[C@]1(O)C[C@@H](OC)C2C[C@H]4[C@H]1[C@H]2OC(C)=O`, the activity, negative = inhibition entry is “inactive”.

With `S=C(Nc1ccc(Cl)cc1)NC1CC2CCCC(C1)N2C1CCCC1` (stereo not drawn), the activity, negative = inhibition result is “inactive”.

With `C(#CCN1CCCC1)CN1CCCC1`, the activity, negative = inhibition entry is “inactive”.

As to `C#CCN[C@@H](C)Cc1ccccc1`, the activity, negative = inhibition result was “inactive”.

As to `C[C@@H](C(=O)OC1C[C@H]2CC[C@@H](C1)N2C)c1ccc(Br)cc1` (stereo partly drawn), the activity, negative = inhibition result was “inactive”.

Take `CCCCCC[C@H]1C(=O)O[C@H](C)[C@H](NC(=O)c2cccc(NC=O)c2O)C(=O)O[C@@H](C)[C@H]1OC(=O)CC(C)C`: the activity, negative = inhibition entry is “inactive”.

Consider `C(=NC12CN3CN(CN(C3)C1)C2)c1cccs1`, for which the activity, negative = inhibition result is “inactive”.

In the case of `C=C1[C@@H]2C[C@@]3([C@H]1O)[C@H]1C[C@@H]4[C@@]5(C)CC[C@H](O)[C@]4([C@H]1N(CC)C5)[C@H]3C[C@H]2O`, the activity, negative = inhibition entry is “inactive”.

Turning to `O=C(CCCN1CCC2(CC1)C(=O)N(Cc1cccc(F)c1)CN2c1ccccc1)c1ccc(F)cc1`, the activity, negative = inhibition entry was “inactive”.

In the case of `COc1ccc(C(=O)O[C@H]2CC[C@@]3(C)[C@H]4CC[C@H]5[C@]3(C[C@]3(O)[C@H]6CN7C[C@H](C)CC[C@H]7[C@](C)(O)[C@]6(O)[C@H](O)C[C@]53O)O[C@]24O)cc1OC`, the activity, negative = inhibition is -11.3% [at 11.4 µM] (inactive).

On to `C[C@@H](N)Cn1ccc2cc(F)c(Cl)cc21`, for which the AC50 was 3.98 µM (active).

For the compound `CS(=N)(=O)CC[C@@H](N)C(=O)O` (stereo partly drawn), the activity, negative = inhibition entry is “inactive”.

As to `COc1ccc(C[C@@H](N)c2ccc(OC)cc2)cc1`, the activity, negative = inhibition is -15.8% [at 11.4 µM] (inactive).

For the compound `N[C@@H](CP(=O)(O)O)C(=O)O`, the activity, negative = inhibition was 6.98% [at 11.4 µM] (inactive).

Consider `CCCCc1nc2ccccc2c(=O)n1-c1ccccc1[N+](=O)[O-]`, for which the AC50 was 11.2 µM (active).

For the compound `c1cc(CN2CCC3(CCNCC3)CC2)ccn1`, the activity, negative = inhibition entry was “inactive”.

Regarding `O=C(O)C(O)(c1ccc(-c2ccccc2)cc1)c1ccc(-c2ccccc2)cc1`, the AC50 was 3.16 µM (active).

Regarding `C[N+]1([O-])[C@@H]2CC(OC(=O)[C@@H](CO)c3ccccc3)C[C@@H]1[C@H]1O[C@H]12` (stereo partly drawn), the activity, negative = inhibition entry was “inactive”.

Consider `C[C@@H](Cc1ccccc1)NCCC(c1ccccc1)c1ccccc1`, for which the activity, negative = inhibition was -14.2% [at 25.6 µM] (inactive).

Consider `NS(=O)(=O)c1ccc(-c2ccc([As](=O)(O)O)cc2)cc1`, for which the activity, negative = inhibition is 14.8% [at 11.4 µM] (inactive).

Consider `c1cncc(CNCCN2CCNCC2)c1`, for which the activity, negative = inhibition is -12% [at 11.4 µM] (inactive).

Consider `CC(C)NC(=O)N1CCC2(CC1)CCN(C(=O)Oc1ccccc1)CC2`, for which the activity, negative = inhibition result is “inactive”.

Consider `NC[C@@H](O)CSP(=O)(O)O`, for which the activity, negative = inhibition was 10.5% [at 11.4 µM] (inactive).

For the compound `O=C1Nc2ccc(I)cc2/C1=C/c1cc(Br)c(O)c(Br)c1`, the AC50 is 12.6 µM (active).

As to `O=c1cccc2n1CC1CNC[C@H]2C1`, the activity, negative = inhibition entry is “inactive”.

Consider `CN1Cc2c(ccc3c2OCO3)[C@@H]2[C@@H](O)Cc3cc4c(cc3[C@@H]21)OCO4`, for which the activity, negative = inhibition entry is “inactive”.

In the case of `NC[C@@H](CC(=O)O)c1ccc(Cl)cc1`, the activity, negative = inhibition result was “inactive”.

In the case of `CCc1cc2c(nc1CC)CCN(CC/C(C)=N/OC)C2`, the activity, negative = inhibition is 7.8% [at 11.4 µM] (inactive).

In the case of `CC(C)N(CC[C@@](C(N)=O)(c1ccccc1)c1ccccn1)C(C)C`, the activity, negative = inhibition result was “inactive”.

Turning to `COc1cc([C@H]2c3cc4c(cc3[C@@H](O)[C@@H]3COC(=O)[C@H]23)OCO4)cc(OC)c1OC`, the AC50 is 1.26 µM (active).

With `CC(C)c1c(CN(C)[C@@H](C)Cc2ccccc2)n(C)n(-c2ccccc2)c1=O`, the AC50 was 7.94 µM (active).

`O=c1[nH]c(=O)n(CCC2=CCCCC2)c(O)c1C=Nc1cccc(F)c1`: the activity, negative = inhibition entry is “inactive”.

Turning to `Cn1c[n+](C)cc1C(O)c1ccccc1` (stereo not drawn), the activity, negative = inhibition entry was “inactive”.

In the case of `NCCCNCCSP(=O)(O)O`, the activity, negative = inhibition entry is “inactive”.

Turning to `CNC(C)(C)Cc1ccccc1`, the activity, negative = inhibition result is “inactive”.

Turning to `CN(C)C=C1C(=O)N(C2CCCCC2)C(=O)N(C2CCCCC2)C1=O`, the AC50 was 2.24 µM (active).

For the compound `C[C@]12CCC3c4ccc(OCC(=O)O)cc4CCC3C1CCC2=O` (stereo partly drawn), the activity, negative = inhibition was -4.6% [at 11.4 µM] (inactive).

With `c1csc(CN2CCC3(CCNCC3)CC2)n1`, the activity, negative = inhibition entry was “inactive”.

For `C=C(C)[C@H]1CC[C@]2(C(=O)O)CC[C@]3(C)[C@@H](CC[C@H]4[C@@]5(C)CC[C@@H](O)C(C)(C)[C@@H]5CC[C@@]43C)[C@H]12`, the activity, negative = inhibition result was “inactive”.

With `O=c1oc(Cl)c(Cl)c2ccccc12`, the AC50 is 15.8 µM (active).

Turning to `O=C1NCN(c2ccccc2)C12CCN(CCCOc1ccc(F)cc1)CC2`, the activity, negative = inhibition entry was “inactive”.

Regarding `CCCN1CCC[C@@H]2Cc3[nH]ncc3C[C@H]21`, the activity, negative = inhibition entry was “inactive”.

For `CN1CC[C@@]2(CCCN(C(=O)c3ccco3)C2)C1`, the activity, negative = inhibition result was “inactive”.

Turning to `S=C(S)N1CCCC1`, the AC50 is 20 µM (active).

In the case of `C[C@@]12CC[C@@H]3[C@H](CCC4=CC(=O)CC[C@]43C)[C@@H]1CC[C@@H]2C(=O)Cn1cnc2c(=S)nc[nH]c21`, the activity, negative = inhibition is -11.6% [at 11.4 µM] (inactive).

In the case of `O=C(CCCN1CCC2(CC1)C(=O)NCN2c1ccccc1)c1ccc(F)cc1`, the activity, negative = inhibition entry is “inactive”.

As to `CCOC(=O)C1=C(C)OC(N)=C(C#N)C12C(=O)N(C)c1ccccc12` (stereo not drawn), the activity, negative = inhibition result was “inactive”.

Source of the values: PubChem BioAssay AID1851 (National Center for Advancing Translational Sciences (NCATS), 2009).
